{"source": "ChEMBL document CHEMBL3988442", "about": "“University of Dundee, Small-Polar-MMV Screening Library” (2021)", "system": "Leishmania donovani", "experiment": "Leishmania intramacrophage assay", "format": "functional, organism-based", "parameters": "scale not given: in the data most compounds retested in dose-response had high values", "note": "Hit rate of the full screen: of about 69,000 compounds, about 1,000 (1.4%) showed an effect of 50% or more. The full list was thinned out, with strong results kept by preference."}
{"smiles": "CCn1c(NCc2ccco2)nc2c(C)nn(C)c2c1=O", "values": [{"measurement": "Percent Effect", "setting": "30 µM, 30.03 µM", "result": 16.24, "unit": "%"}]}
{"smiles": "Cc1cc(CN2CCN(C(C)C)C(CCO)C2)[nH]n1", "note": "(stereo not drawn)", "values": [{"measurement": "Percent Effect", "setting": "30.3 µM, […]", "result": 0.4197, "unit": "%"}]}
{"smiles": "c1ccc(Cc2nnc([C@H]3CCN(C4CCCCC4)C3)o2)cc1", "values": [{"measurement": "Percent Effect", "setting": "30.3 µM, […]", "result": 11.62, "unit": "%"}]}
{"smiles": "COc1ccccc1-n1nc(CC(C)C)nc1CSc1nnc(N)s1", "values": [{"measurement": "Percent Effect", "setting": "30.3 µM, […]", "result": 13.73, "unit": "%"}]}
{"smiles": "CN(C)C(=O)COC[C@]12COC[C@H]1CN(C1CCCC1)C2.O=C(O)C(F)(F)F", "values": [{"measurement": "Percent Effect", "setting": "30.3 µM, […]", "result": 40.35, "unit": "%"}]}
{"smiles": "CC(C)(C)NC(=O)CN1CCNCC1.Cl.Cl", "values": [{"measurement": "Percent Effect", "setting": "30.3 µM, […]", "result": 11.16, "unit": "%"}]}
{"smiles": "O=C(O)C(F)(F)F.O=C1CC2(CCN(CC3CC3)C2)CN1c1ccc2c(c1)OCO2", "note": "(stereo not drawn)", "values": [{"measurement": "Percent Effect", "setting": "30 µM, 30.03 µM", "result": 25.29, "unit": "%"}]}
{"smiles": "Cc1c(C(C)N)cnn1-c1cccc2ccccc12", "note": "(stereo not drawn)", "values": [{"measurement": "Percent Effect", "setting": "30.3 µM, […]", "result": 22.69, "unit": "%"}]}
{"smiles": "Cc1ccc(-c2noc(CCC(=O)NC(C)Cn3cccn3)n2)cc1", "note": "(stereo not drawn)", "values": [{"measurement": "Percent Effect", "setting": "30.3 µM, […]", "result": 22.16, "unit": "%"}]}
{"smiles": "Cc1ccc(S(=O)(=O)Nc2ccc(=O)n(C)c2)cc1", "values": [{"measurement": "Percent Effect", "setting": "30 µM, 30.03 µM", "result": 54.33, "unit": "%"}]}
{"smiles": "Cn1cc(NS(=O)(=O)c2ccc(C(F)(F)F)cc2)ccc1=O", "values": [{"measurement": "Percent Effect", "setting": "30 µM", "result": -2.5, "unit": "%"}]}
{"smiles": "CCCc1ccc(S(=O)(=O)Nc2ccc(=O)n(C)c2)cc1", "values": [{"measurement": "Percent Effect", "setting": "30 µM", "result": 20.55, "unit": "%"}]}
{"smiles": "CCN1CC2(CC1=O)CN(Cc1ccoc1)CCN(C(=O)C(C)C)C2", "note": "(stereo not drawn)", "values": [{"measurement": "Percent Effect", "setting": "30.3 µM, […]", "result": 8.034, "unit": "%"}]}
{"smiles": "O=C(c1ccc(Br)o1)N1CCN(Cc2ccc(OC(F)(F)F)cc2)CC1", "values": [{"measurement": "Percent Effect", "setting": "30 µM, 30.03 µM", "result": 31.07, "unit": "%"}]}
{"smiles": "CN(Cc1nc(N)nc(N(C)C)n1)Cc1cccc2ccccc12", "values": [{"measurement": "Percent Effect", "setting": "30.3 µM, […]", "result": 1.643, "unit": "%"}]}
{"smiles": "CN(CCc1cccc2ccccc12)Cc1nc(N)nc(N(C)C)n1", "values": [{"measurement": "Percent Effect", "setting": "30.3 µM, […]", "result": 94.18, "unit": "%"}]}
{"smiles": "CN(CC(=O)Nc1cccc(F)c1)Cc1nc(N)nc(N(C)C)n1", "values": [{"measurement": "Percent Effect", "setting": "30.3 µM, […]", "result": 21.77, "unit": "%"}]}
{"smiles": "Cc1ccc(CN2CCCC3(CCN(S(C)(=O)=O)C3)C2)o1.O=C(O)C(F)(F)F", "note": "(stereo not drawn)", "values": [{"measurement": "Percent Effect", "setting": "30 µM, 30.03 µM", "result": 4.141, "unit": "%"}]}
{"smiles": "Cc1nnc(SCCCNc2cc(C3CC3)ncn2)s1", "values": [{"measurement": "Percent Effect", "setting": "30.3 µM, […]", "result": 31.22, "unit": "%"}]}
{"smiles": "COc1cc(NCCCSc2nnc(C)s2)ncn1", "values": [{"measurement": "Percent Effect", "setting": "30.3 µM, […]", "result": 57.45, "unit": "%"}]}
{"smiles": "COCc1cc(NCCCSc2nnc(C)s2)ncn1", "values": [{"measurement": "Percent Effect", "setting": "30.3 µM, […]", "result": 26.84, "unit": "%"}]}
{"smiles": "Cc1nnc2n1CCN(C(=O)COCCOc1ccccc1)C2", "values": [{"measurement": "Percent Effect", "setting": "30 µM, 30.03 µM", "result": 16.55, "unit": "%"}]}
{"smiles": "Cc1cc(CN2CCCC(C)(CO)C2)ccc1F", "note": "(stereo not drawn)", "values": [{"measurement": "Percent Effect", "setting": "30 µM, 30.03 µM", "result": 31.69, "unit": "%"}]}
{"smiles": "Cc1nc(C)n(CC2CN(Cc3noc(C4CC4)n3)CCO2)n1", "note": "(stereo not drawn)", "values": [{"measurement": "Percent Effect", "setting": "30.3 µM, […]", "result": -6.202, "unit": "%"}]}
{"smiles": "Cc1cnc(CCNC(=O)C2CCN(S(=O)(=O)c3ccc(F)cc3)C2)s1", "note": "(stereo not drawn)", "values": [{"measurement": "Percent Effect", "setting": "30.3 µM, […]", "result": 33.75, "unit": "%"}]}
{"smiles": "COCCN1CCC(CN(CC2CCCO2)C(=O)Cc2cccs2)CC1", "note": "(stereo not drawn)", "values": [{"measurement": "Percent Effect", "setting": "30.3 µM, […]", "result": 8.21, "unit": "%"}]}
{"smiles": "COCCN1CCC(CN(CC2CCCO2)C(=O)COC)CC1", "note": "(stereo not drawn)", "values": [{"measurement": "Percent Effect", "setting": "30 µM, 30.03 µM", "result": -10.91, "unit": "%"}]}
{"smiles": "COCCN1CCC(CN(CC2CCCO2)C(=O)Cn2cccn2)CC1", "note": "(stereo not drawn)", "values": [{"measurement": "Percent Effect", "setting": "30.3 µM, […]", "result": 58.18, "unit": "%"}]}
{"smiles": "Cc1nc(NC(=O)N2CCCC(C(C)(C)O)C2)nn1C", "note": "(stereo not drawn)", "values": [{"measurement": "Percent Effect", "setting": "30.3 µM, […]", "result": -6.912, "unit": "%"}]}
{"smiles": "O=C(C1CC2(CCNCC2)CN1)N1CCN(c2ccccc2)CC1", "note": "(stereo not drawn)", "values": [{"measurement": "Percent Effect", "setting": "30.3 µM, […]", "result": -6.874, "unit": "%"}]}
{"smiles": "Cc1cnccc1N1CCN(C(=O)C2CC3(CCNCC3)CN2)CC1", "note": "(stereo not drawn)", "values": [{"measurement": "Percent Effect", "setting": "30.3 µM, […]", "result": -56.52, "unit": "%"}]}
{"smiles": "Cc1cccc(N2CCN(C(=O)C3CC4(CCNCC4)CN3)CC2)n1", "note": "(stereo not drawn)", "values": [{"measurement": "Percent Effect", "setting": "30.3 µM, […]", "result": 82.82, "unit": "%"}]}
{"smiles": "Cc1cccc(-c2nc(C)nn2CN2CCC3(CC2)OCCO3)c1", "values": [{"measurement": "Percent Effect", "setting": "30.3 µM, […]", "result": -6.145, "unit": "%"}]}
{"smiles": "CCc1nnc(SCc2cc(=O)n3c4c(sc3n2)CCCC4)[nH]1", "values": [{"measurement": "Percent Effect", "setting": "30.3 µM, […]", "result": 54.93, "unit": "%"}]}
{"smiles": "CCCc1nnc(SCc2cc(=O)n3c4c(sc3n2)CCCC4)[nH]1", "values": [{"measurement": "Percent Effect", "setting": "30.3 µM, […]", "result": 1.73, "unit": "%"}]}
{"smiles": "Cc1nnc(SCc2cc(=O)n3c4c(sc3n2)CCCC4)[nH]1", "values": [{"measurement": "Percent Effect", "setting": "30.3 µM, […]", "result": 36.41, "unit": "%"}]}
{"smiles": "CN[C@@H]1CCC[C@@H](Oc2ccccc2Oc2ccc(C)cc2)[C@@H]1O", "values": [{"measurement": "Percent Effect", "setting": "30.3 µM, […]", "result": 98.74, "unit": "%"}]}
{"smiles": "COCC1CCN(S(=O)(=O)N2C[C@H](c3ccccc3)[C@@H](N)C2)CC1", "values": [{"measurement": "Percent Effect", "setting": "30.3 µM, […]", "result": 12.44, "unit": "%"}]}
{"smiles": "Cc1occc1C(=O)N1C[C@@H](C(=O)N2CCCCO2)C[C@H]2OCC[C@H]21", "values": [{"measurement": "Percent Effect", "setting": "30.3 µM, […]", "result": 22.98, "unit": "%"}]}
{"smiles": "CN(CC(=O)Nc1cc(-c2cc(Cl)cc(Cl)c2)[nH]n1)S(C)(=O)=O", "values": [{"measurement": "Percent Effect", "setting": "30.3 µM, […]", "result": 5.087, "unit": "%"}]}
{"smiles": "CN(CC(=O)Nc1cc(C(C)(C)C)n[nH]1)S(C)(=O)=O", "values": [{"measurement": "Percent Effect", "setting": "30.3 µM, […]", "result": -19.26, "unit": "%"}]}
{"smiles": "CN(CC(=O)Nc1cc(CC2CCCCC2)n[nH]1)S(C)(=O)=O", "values": [{"measurement": "Percent Effect", "setting": "30.3 µM, […]", "result": 66.78, "unit": "%"}]}
{"smiles": "Cc1nc(CN2CCCC2c2c(C)nn(C)c2Cl)no1", "note": "(stereo not drawn)", "values": [{"measurement": "Percent Effect", "setting": "30 µM, 30.03 µM", "result": 17.3, "unit": "%"}]}
{"smiles": "CN(C)Cc1cc(C2CCCCN2S(=O)(=O)Cc2ccccc2)nn1C.Cl", "note": "(stereo not drawn)", "values": [{"measurement": "Percent Effect", "setting": "30.3 µM, […]", "result": -6.731, "unit": "%"}]}
{"smiles": "CC(C)NC(=O)CNC(C)c1c(F)cccc1Cl", "note": "(stereo not drawn)", "values": [{"measurement": "Percent Effect", "setting": "30.3 µM, […]", "result": -24.44, "unit": "%"}]}
{"smiles": "CC(NCC(N)=O)c1c(F)cccc1Cl", "note": "(stereo not drawn)", "values": [{"measurement": "Percent Effect", "setting": "30.3 µM, […]", "result": 61.56, "unit": "%"}]}
{"smiles": "CNC(=O)NC(C)c1c(F)cccc1Cl", "note": "(stereo not drawn)", "values": [{"measurement": "Percent Effect", "setting": "30.3 µM, […]", "result": -84.02, "unit": "%"}]}
{"smiles": "Cn1c(-c2ccccc2Cl)nc2cc(C(=O)NCC3(CO)CC3)cnc21", "values": [{"measurement": "Percent Effect", "setting": "30.3 µM, […]", "result": 6.788, "unit": "%"}]}
{"smiles": "O=c1n(CCNCc2cccc3ccccc23)nc2ccccn12", "values": [{"measurement": "Percent Effect", "setting": "30.3 µM, […]", "result": 37.73, "unit": "%"}]}
{"smiles": "CCC(O)c1nc2c([nH]1)CC(C)(C)CNC2=O", "note": "(stereo not drawn)", "values": [{"measurement": "Percent Effect", "setting": "30.3 µM, […]", "result": 4.98, "unit": "%"}]}
{"smiles": "Cn1ncc2c1C(COCC1CC1)CN(Cc1ccoc1)C2", "note": "(stereo not drawn)", "values": [{"measurement": "Percent Effect", "setting": "30 µM, 30.03 µM", "result": 18.09, "unit": "%"}]}
{"smiles": "O=C(NCCc1ccccc1)NCCN1CCC(c2cccs2)CC1", "values": [{"measurement": "Percent Effect", "setting": "30.3 µM, […]", "result": 51.71, "unit": "%"}]}
{"smiles": "O=C(NCCN1CCC(c2cccs2)CC1)Nc1cccs1", "values": [{"measurement": "Percent Effect", "setting": "30 µM, 30.03 µM", "result": 29.53, "unit": "%"}]}
